Measurements taken from the supplement of paper PMC6522484.
± gives the standard deviation of the averaged measurements.

Columns and labels:
DLD1 [1] = assay: cell viability (CellTiter-Glo) relative to plate median (fraction of plate median); higher = more viable cells; settings: 5 µM; treatment time 24 h; reporter: 7TFP
Method in brief: (§1)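 Library compounds were added at a final concentration of 5 µM for 24 h to colorectal cancer cells stably transduced with a lentiviral TCF/Wnt firefly luciferase reporter. Reported values are firefly luciferase or CellTiterGlo luminescence, normalised per well to the plate median. Each value averages two independent replicates.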

HCT116 = assay: as above; settings: 5 µM; treatment time 24 h; reporter: TCF4/Wnt
Method in brief: as §1

SW480 [2] = assay: as above; settings: 5 µM; treatment time 24 h; reporter: 7TFP
Method in brief: as §1

DLD1 [3] = assay: TCF/Wnt firefly luciferase reporter signal relative to plate median (fraction of plate median); higher = higher Wnt reporter signal; settings: 5 µM; treatment time 24 h; reporter: 7TFP
Method in brief: as §1

SW480 [4] = assay: as above; settings: 5 µM; treatment time 24 h; reporter: 7TFP
Method in brief: as §1

Row | SMILES | cell viability (DLD1 [1]) | cell viability (HCT116) | cell viability (SW480 [2]) | TCF/Wnt firefly luciferase reporter signal (DLD1 [3]) | TCF/Wnt firefly luciferase reporter signal (SW480 [4])
1 | COc1ccc2oc3ccccc3c(=O)c2c1 | 1.075 ± 0.0071 | 1.05 ± 0.078 | 1.09 ± 0.05 | 1.15 ± 0.13 | 1.1 ± 0.078
2 | O=c1oc2ccccc2c(O)c1Cc1c(O)c2ccccc2oc1=O | 0.959 ± 0.037 | 0.979 ± 0.044 | 1.01 ± 0.028 | 1.18 ± 0.021 | 1.08 ± 0.05
3 | O=c1cc(-c2ccc(O)cc2)oc2cc(O[C@@H]3O[C@H](CO)[C@@H](O)[C@H](O)[C@H]3O[C@@H]3OC[C@](O)(CO)[C@H]3O)cc(O)c12 | 0.959 ± 0.052 | 1.04 ± 0.057 | 1 ± 0.021 | 1.045 ± 0.0071 | 1.04 ± 0.057
4 | C[C@]12C=CC(=O)C=C1CC[C@H]1[C@@H]3C[C@@H](O)[C@](O)(C(=O)CO)[C@@]3(C)C[C@H](O)[C@@]12F | 0.999 ± 0.086 | 1.01 ± 0.047 | 0.982 ± 0.012 | 0.951 ± 0.069 | 0.89 ± 0.15
5 | CC(=O)O[C@@H]1c2c(ccc3ccc(=O)oc23)OC(C)(C)[C@@H]1OC(=O)CC(C)C | 0.979 ± 0.044 | 1.02 ± 0.029 | 0.931 ± 0.059 | 0.875 ± 0.066 | 0.959 ± 0.054
6 | CC1(C)C=CC(=O)[C@@]2(C)C1CC(=O)[C@]1(C)C2CC[C@@]2(C)[C@H](c3ccoc3)OC(=O)C3OC321 (stereo not given in full) | 1 ± 0.012 | 0.71 ± 0.61 | 0.998 ± 0.018 | 0.99 ± 0.029 | 0.854 ± 0.13
7 | C#CCN(C)Cc1ccccc1 | 0.947 ± 0.053 | 1.08 ± 0.042 | 0.943 ± 0.0099 | 1.14 ± 0.014 | 1.03 ± 0.05
8 | Nc1nc2c(ncn2[C@@H]2O[C@H](CO)[C@@H](O)[C@H]2O)c(=O)[nH]1 [Guanosin] | 0.915 ± 0.033 | 0.934 ± 0.044 | 0.903 ± 0.023 | 0.927 ± 0.019 | 0.88 ± 0.014
9 | COC(=O)C[C@H]1C(C)(C)[C@@H](O)[C@@H]2CC3=C4C=C(OC)O[C@@H](c5ccoc5)[C@]4(C)CCC3[C@@]1(C)C2=O (stereo partly drawn) [3-DEOXO-3beta-HYDROXYMEXICANOLIDE 16-ENOL ETHER] | 0.931 ± 0.11 | 0.91 ± 0.036 | 0.919 ± 0.018 | 0.946 ± 0.07 | 0.921 ± 0.064
10 | CCOC(=O)[C@H](CCc1ccccc1)N[C@@H](C)C(=O)N1CCC[C@H]1C(=O)O | 0.971 ± 0.018 | 1.11 ± 0.085 | 1 ± 0.029 | 1.04 ± 0.035 | 0.994 ± 0.023
11 | Nc1ccn([C@@H]2O[C@H](CO)[C@@H](O)[C@H]2O)c(=O)n1 | 0.977 ± 0.033 | 1.06 ± 0.057 | 1.06 ± 0.028 | 1.16 ± 0.064 | 1.05 ± 0.057
12 | CO[C@H]1C=C[C@@]23c4cc5c(cc4CN(C[C@@H]2O)[C@H]3C1)OCO5 | 0.864 ± 0.075 | 0.847 ± 0.069 | 0.862 ± 0.035 | 0.857 ± 0.057 | 0.901 ± 0.18
13 | COc1cc2c(cc1OC)[C@@H]1Cc3ccc(OC)c(OC)c3CN1CC2 | 0.97 ± 0.085 | 0.941 ± 0.038 | 0.9275 ± 0.0035 | 1.17 ± 0.18 | 1.03 ± 0.028
14 | Cc1cccc(Nc2cc(Cl)nc(SCC(=O)O)n2)c1C | 0.964 ± 0.021 | 0.999 ± 0.044 | 0.9325 ± 0.0064 | 1.09 ± 0.014 | 1.085 ± 0.0071
15 | C[C@H]1[C@@H](O)O[C@@H]2O[C@@]3(C)CC[C@H]4[C@H](C)CC[C@@H]1[C@@]24OO3 | 1.05 ± 0.09 | 0.746 ± 0.12 | 1.24 ± 0.05 | 0.761 ± 0.2 | 1.01 ± 0.052
16 | COc1c(O)cc2oc3cc(O)c(CC=C(C)C)c(O)c3c(=O)c2c1CC=C(C)C [alpha-MANGOSTIN] | 1.055 ± 0.0071 | 1.15 ± 0.021 | 1.01 ± 0.015 | 1.04 ± 0.24 | 0.941 ± 0.076
17 | Cn1c(=O)c2c(ncn2C)n(C)c1=O | 0.899 ± 0.05 | 0.953 ± 0.081 | 0.952 ± 0.0014 | 0.981 ± 0.11 | 1.01 ± 0.04
18 | O=C(O)CN(CC(=O)O)Cc1cc2c(cc1O)Oc1cc(O)c(CN(CC(=O)O)CC(=O)O)cc1C21OC(=O)c2ccccc21 | 0.965 ± 0.03 | 0.914 ± 0.089 | 0.96 ± 0.053 | 0.909 ± 0.13 | 0.895 ± 0.12
19 | CC(=O)OC(C)C[N+](C)(C)C (stereo not given) | 0.968 ± 0.1 | 1.03 ± 0.08 | 0.997 ± 0.019 | 1.01 ± 0.071 | 1.01 ± 0.021
20 | O=C1CC[C@]23/C=C/C(=O)NCCCCNCCCNC(=O)/C=C/c4ccc(c2c4)O[C@@H]3C1 | 1.03 ± 0.014 | 1.06 ± 0.057 | 1.01 ± 0.024 | 1.01 ± 0.056 | 1.04 ± 0.042
21 | CN(C)c1ccc(C(=C2C=CC(=[N+](C)C)C=C2)c2ccc(N(C)C)cc2)cc1 | 0.703 ± 0.016 | 0.381 ± 0.17 | 0.679 ± 0.013 | 0.529 ± 0.091 | 0.465 ± 0.012
22 | COc1ccc2c(c1)OCc1c-2oc2cc(OC)ccc12 | 1.05 ± 0.085 | 1.01 ± 0.021 | 1 ± 0.051 | 1.09 ± 0.064 | 1.035 ± 0.0071
23 | CC1(C)C2CC(=O)O[C@@]3(C)C4=CC(=O)O[C@@H](c5ccoc5)[C@]4(C)CCC3[C@@]2(C)C=C[C@H]1O (stereo not given in full) | 0.95 ± 0.065 | 1.03 ± 0.047 | 0.993 ± 0.024 | 1.05 ± 0.11 | 1.04 ± 0.16
24 | Clc1ccc(CO/N=C(\Cn2ccnc2)c2ccc(Cl)cc2Cl)c(Cl)c1 | 0.9865 ± 0.0092 | 1.03 ± 0.035 | 0.9675 ± 0.0021 | 0.905 ± 0.056 | 0.823 ± 0.0092
25 | C=CC(C1=CC(=O)C(OC)=CC1=O)c1ccc(OC)cc1 (stereo not given) | 1.06 ± 0.035 | 1.13 ± 0.085 | 1.03 ± 0.054 | 0.988 ± 0.059 | 1 ± 0.11
26 | Clc1ccc(CSC(Cn2ccnc2)c2ccc(Cl)cc2Cl)cc1 (stereo not given) | 1.01 ± 0.015 | 0.932 ± 0.14 | 0.954 ± 0.11 | 0.88 ± 0.035 | 0.952 ± 0.036
27 | CC(C)CCCC(C)C1CCC2C3=CCC4CC(O)CCC4(C)C3CCC21C (stereo not given) | 1.05 ± 0.064 | 1.07 ± 0.11 | 1.02 ± 0.043 | 0.891 ± 0.083 | 0.897 ± 0.12
28 | CC(=O)O[C@H]1CC[C@]2(C)[C@H]3CC[C@]4(C)C(=CC[C@@]5(C(=O)O)CCC(C)(C)C[C@H]54)[C@]3(C)CC[C@H]2C1(C)C [3-Acetylaleuritolic acid] | 1.01 ± 0.11 | 1.04 ± 0.11 | 1.01 ± 0.044 | 0.879 ± 0.0085 | 1.02 ± 0.06
29 | CC1=C(/C=C/C(C)=C/C=C/C(C)=C/C(=O)O)C(C)(C)CCC1 | 0.9525 ± 0.0078 | 0.973 ± 0.067 | 0.994 ± 0.052 | 0.912 ± 0.037 | 0.889 ± 0.018
